The source of these data is the supplement of paper PMC11417369.

Whole data set: some 25,000 sequences, median “ln(normalized median fluorescence intensity)” near 9.3, cut for the highest 2% near 10. Many of the other results were omitted from the sample, so the highest values are more common in it than they were.

This test concerns PF3D7_0420300 AP2 domain 1 (GST-tagged). Briefly: gcPBM binding intensity (ln(normalized median fluorescence intensity)); higher = stronger DNA binding. Put shortly:
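The binding buffer was 1× PBS containing 1% milk, 0.2 mg/ml BSA, 0.5% salmon testes DNA and 0.03% Triton X-100. In it, GST-tagged P. falciparum DNA-binding domains expressed in E. coli were applied for 1 h to an Agilent 4 × 180k array of primer-extended double-stranded 36-bp intergenic genomic probes plus negative controls. Binding intensity, read with Alexa488 anti-GST antibody and a 488 nm scan, is the highest Masliner-normalised natural-log median intensity across replicate spots of either probe orientation.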
Consider “AATAAAAAGTAATAATAACGTATAATTTATTATACT [TGCATGCA_negctrl_site414]”, for which the “gcPBM binding intensity (ln)” value came to 9.14.
Then “ATAAATATTAAAAGTACACACAGATACACTAATTAT [CACACA_site1808]”, with 9.75; and “ATGTAATATATTATATGTACATATTTTTATGTAGAT [XGTACX_site5945]”, with 9.2.
As for “CTGAATGTATATATTTGTACATATATATATATATAT [XGTACX_site5557]”, the figure is 9.16; as for “AATAGAACTATTACACGTACAGAACATGAATTAGTT [XGTACX_site7518]”, 9.36; as for “AAATACTGATTTGGTTGTACATGTGCACTATATAAC [XGTACX_site3795]”, 9.35.
With “TCCTTTTCATCTTGTAGTACGGAAATGTAGCTCCAA [XGTACX_site8563]”, the “gcPBM binding intensity (ln)” value worked out at 9.09.
Then “CACGCATACAGACACACACACACACCGATATATATA [CACACA_site8113]”, with 10.3; and “AATGGCAAAATAGGCACACACACATATACATATATA [CACACA_site1058]”, with 10.1; and “TAAAAAGGAAGACACACACACACATATATAAATATA [CACACA_site7657]”, with 10.2.
With “AAAGAAAAAAAAAACACACACACACCCATTCAATAT [CACACA_site38]”, the “gcPBM binding intensity (ln)” value was found to be 10.2.
For the sequence “CACAGACACGGACACACACACACACCGATATATATA [CACACA_site4353]”, the “gcPBM binding intensity (ln)” value was 10.3.
As for “AAACATATAAACATATGTACATATAAACATATATAC [XGTACX_site5026]”, the figure is 9.42; as for “ATAATATATATATTTTGTACACATGAAAAGGAGGAT [XGTACX_site5034]”, 9.52; as for “TGCTTATATCTTATAATATTTATACATCATAATAAG [CACACA_negctrl_site629]”, 9.17.
Then “ATTTATTTATCAAATATTATCTTAAAAAAAAAAGAA [CACACA_negctrl_site1345]”, with 8.79; and “ATTTGGCAGAAACACACACACACACCCACCCACATA [CACACA_site589]”, with 10.4; and “AAGAAATATTTATACACACACACAAACATATAAATA [CACACA_site6981]”, with 10.2.
Then “AAGCATACATCAAGCACACACACACCCACAGAGACA [CACACA_site4362]”, with 9.89; and “CTTAAAGGGAAAAATACACACATATAAATATTATGT [CACACA_site2225]”, with 9.47; and “TTCTATATTTTAGCTGATAATATTATGAGCTTCACT [XGTACX_negctrl_site427]”, with 9.08.
Consider “ATAAAAATAAAAAGTGTGCACACAAAAATATATATA [GTGCAC_site9931]”, for which the “gcPBM binding intensity (ln)” value came to 9.9.
For the sequence “CAATTTATAAAGAAAACACACATATACCTATATACA [CACACA_site6710]”, the “gcPBM binding intensity (ln)” value came to 9.55.
“GTCACAAAATAAATTAAACACACAACATCATATATG [CACACA_site8182]”: the “gcPBM binding intensity (ln)” value was determined as 9.65.
As for “GTAATACCCAAACACACACACATACCCATATATATA [CACACA_site5510]”, the “gcPBM binding intensity (ln)” value amounted to 10.
Take “ATAATACAATTTATAACACACACACTATAATACATA [CACACA_site8338]”: the “gcPBM binding intensity (ln)” value is 9.97.
For the sequence “AATTAACAAAGACACACACACACACGCACAAAAAAA [CACACA_site6388]”, the “gcPBM binding intensity (ln)” value amounted to 10.2.
As for “ATATAAATAATATAAATACACACTAAAAAAAATATA [CACACA_site542]”, the figure is 9.69; as for “CAATCAAAGAAACACACACACACCTAAACATAAAAG [CACACA_site2756]”, 10.2.
For the sequence “AAAAAAAAAAGACACACACACAAAAAAAGATATATA [CACACA_site6645]”, the “gcPBM binding intensity (ln)” value is 10.2.
As for “CTAGCAAATACATACACACACACACCGATACAGATA [CACACA_site5853]”, the figure is 10.2; as for “TACACATACAGACATACACACATACACATATACACA [CACACA_site6918]”, 9.88; as for “ATATATGTAATAAATAGTACACACACACATATATAT [XGTACX_site2817]”, 10.3.
In the case of “AAAAAAAAAAAAAAATGTACATATATATATATATTA [XGTACX_site7330]”, the “gcPBM binding intensity (ln)” value was 8.98.
Then “AAATAACACTAATGATGTACTCAACTATTTATAATT [XGTACX_site8183]”, with 9.47.
As for “AAAATATAATATAATGCACACATAAACAAAAAAAAA [CACACA_site8161]”, the figure is 9.78; as for “TTGTTCTAATATATTGCACACGTAAAAATATAGGTA [CACACA_site8195]”, 9.3.
As for “TATTAATTATATTTATGTACATAATCATATTATTAT [XGTACX_site7938]”, the figure is 9.37; as for “AAAAAATTAAAAATCACACATAAATATATATAAAAA [CACACA_site4192]”, 9.48; as for “ATCGTAGTATAATATGAACACACACCCACCCACAAA [CACACA_site8616]”, 10.2.
On to “TATGAACACAGACACACACACAAAAAAAAAAAAAAA [CACACA_site7037]”, for which the “gcPBM binding intensity (ln)” value stood at 9.27.
Turning to “AATATAAGCAAATACACACACACATATATATATATA [CACACA_site3805]”, the “gcPBM binding intensity (ln)” value was determined as 10.
For the sequence “TACAATATAAAATACACACACACAAACATATATTTA [CACACA_site5941]”, the “gcPBM binding intensity (ln)” value was determined as 10.2.
Consider “ATTATGCACGGACACACACACACACCCCTAAAAAAT [CACACA_site5426]”, for which the “gcPBM binding intensity (ln)” value stood at 10.2.
As for “AAAAAAAAAAAACACACACACAAAATAAACAAACAA [CACACA_site2721]”, the figure is 10.3.
Then “ACAACATATGTTATCACACACATATAAATATAAATA [CACACA_site7038]”, with 9.54; and “CACCCATACAGACATACACACACATATATATTAATA [CACACA_site8077]”, with 9.87; and “AAATAATATAAACATACACACACACCGATATATATA [CACACA_site8945]”, with 10.2.
In the case of “TAGTGTATGATAATATGTACATACATTTATATAATA [XGTACX_site6330]”, the “gcPBM binding intensity (ln)” value came out at 9.11.
For the sequence “TTCAAAGACACAATCACACACATACATAAATATACA [CACACA_site687]”, the “gcPBM binding intensity (ln)” value is 9.84.
As for “AAAAAAAAAAAAAACACACACACACCCATACAAAAT [CACACA_site1446]”, the figure is 10.1; as for “AATATATATAAATAAACACACACAAATATAATAAAA [CACACA_site9176]”, 10.2.
“ACTTGACACGGACACACACACATATATAAAAAAAAA [CACACA_site4576]”: the “gcPBM binding intensity (ln)” value was 9.87.
Then “CTTTTTAATGAATACACACACACACCGATATATATA [CACACA_site5296]”, with 10.1.
As for “TTAATGGCAAAATAGGCACACACACCGATACATATA [CACACA_site8263]”, the figure is 9.91; as for “TATAAATAAATATACACACACACATATAAATATGTA [CACACA_site6504]”, 10.1.
Take “TTATACTGTTTCAGAAAAATAAAGAATGAAAGTATT [XGTACX_negctrl_site230]”: the “gcPBM binding intensity (ln)” value stood at 9.23.
For the sequence “AGCAAATACAAACACACACACACATATACATATATA [CACACA_site3497]”, the “gcPBM binding intensity (ln)” value stood at 10.2.
Then “AAGAAAAAAATTTATACAAGAATTTTTTATTATTAA [TGCATGCA_negctrl_site587]”, with 8.9; and “AAAAAAAAAAAAAAAACACACATACACCCAGACACA [CACACA_site5807]”, with 9.6; and “CATATACATACACATACACACATACACCCATACACA [CACACA_site8514]”, with 9.77.
As for “TCTAATGATATATACACACACATATAGATTTATATA [CACACA_site7044]”, the figure is 9.64.
As to “TTTTTTTTTTTTTTTTTTTTCTTCATTTAATTTATA [GTGCAC_negctrl_site17]”, the “gcPBM binding intensity (ln)” value is 8.31.
As for “AAAAAAATACAAATATGTACACATATATATTTAAAA [XGTACX_site4729]”, the figure is 9.
Take “GTATCAAAAGAATACACACACACATACATATATATA [CACACA_site3796]”: the “gcPBM binding intensity (ln)” value was 10.2.
As for “CATATAAATAGACACACACACACATATAAATAAATA [CACACA_site7156]”, the figure is 10.3.
For the sequence “TAATTTATAACACGCGCACACATATATATATAGTAA [CACACA_site121]”, the “gcPBM binding intensity (ln)” value was determined as 9.57.
“ATAATCCACAAGCACACACACACACCCATATATATA [CACACA_site1268]”: the “gcPBM binding intensity (ln)” value was 10.2.
Then “TTTCATTTCACAGACACACACACACCCTATATTTCC [CACACA_site3906]”, with 10.2; and “TACACAAAAATAAACACACACACATATAAATAAATA [CACACA_site6599]”, with 10.2.
For “AATACATACAGACACACACACACATATAAATAAATA [CACACA_site7642]”, the “gcPBM binding intensity (ln)” value worked out at 10.2.
Then “ATATTATTATTAGTTTCACACATTTAATGAAACTAA [CACACA_site5677]”, with 9.03; and “TAGTATTTATATGATTAACACACATATGGGTATTAA [CACACA_site8363]”, with 9.28; and “TAATAATAGTAAATATGTACATATATATATATATAG [XGTACX_site4602]”, with 9.26.
Then “AGCTATTAATTTATTACATGCAAGATTAAAAGACTA [TGCATGCA_site281]”, with 8.99.
Then “ACTTTATATTTTGAACGTACAAAAAAAAAATTATGT [XGTACX_site5588]”, with 9.04; and “CCAACATGCCCACGCACACACAAAAAAAGCATGCAT [CACACA_site4217]”, with 9.58; and “CTTACCAAAAGACACACACACACAAGATATATAAAT [CACACA_site6964]”, with 10.2.
Regarding “TATATATATATATATGGTACAGTTTATGCCTTTTAA [XGTACX_site6695]”, the “gcPBM binding intensity (ln)” value was 9.14.
As for “TATAAATATACACCCACACACATATATAAATAAATA [CACACA_site7717]”, the figure is 9.89; as for “TATAAAATACTGTATCGATGGGGGAGGGCGCAGGGG [TGCATGCA_negctrl_site250]”, 11.
For “AGAAGCATACATCAAGCACACACACCCACACCCACA [CACACA_site8014]”, the “gcPBM binding intensity (ln)” value stood at 9.99.
Then “ATTAATTATATATATACACACACATACACCCAAATA [CACACA_site9126]”, with 10; and “TATACACCCTAAAATACACACACACCCACCCATATA [CACACA_site9380]”, with 10.3; and “ATTTGGCATAGACACACACACACACGCACGCACATA [CACACA_site6424]”, with 10.4.
As for “ATAACAAAATAAAACACACACACAAATGTACATATA [CACACA_site2425]”, the figure is 10.3; as for “AAACTTGTAAGAAACACACACACACCCATATATATA [CACACA_site797]”, 10.1; as for “TTTAAATACAGACATACACACATACACGCACATATA [CACACA_site6400]”, 9.85.
On to “CAATCATTTTATTGTTGTACAGTAATTATGAATTCA [XGTACX_site7508]”, for which the “gcPBM binding intensity (ln)” value was 9.03.
